# Test results taken from PubChem BioAssay (NCATS).
# A number with no mark means an inactive call. Active and inactive are the calls of the source. Calls follow the shape of the dose curve; as a rule, active = well fitted activation curve with a large enough effect; inconclusive = small, poorly fitted or top-dose-only effect; inactive = no such curve, though single readings can be large or run the other way.
# Target: Cytochrome P450 3A4 (Homo sapiens) (UniProt P08684)
# Test: qHTS Assay for Activators of Cytochrome P450 3A4 (AID 885); also: nearly all actives have a fitted effect of over 65% in size
# Settings: recombinant CYP3A4, Luciferin-PPXE luminescence, 60 min; series mostly up to 57.1 µM; activity change, positive = activation: at the top concentration
# Description: NIH Molecular Libraries Screening Centers Network [MLSCN]
# NIH Chemical Genomics Center [NCGC]
# The P450 gene superfamily is involved in the metabolism and clearance of xenobiotics. This assay used human CYP3A4 to measure the dealkylation of luciferin-6' phenylpiperazinylyl (Luciferin-PPXE; […]) to luciferin. The luciferin is then measured by luminescence after the addition of a luciferase detection reagent. Luciferin-PPXE concentration in the assay was equal to its KM for CYP3A4. Inhibitors and some substrates limit the production of luciferin, and decrease measured luminescence; activators increase the production of luciferin and luminescence.
# NCGC Assay Protocol Summary:
# Two uL of enzyme and substrate mix (final concentrations: 20nM CYP3A4, 25uM Luciferin-PPXE, 200mM KPO4) were dispensed into a white, solid bottom 1536-well microtiter plate. 23nL of compound was transferred by a pin tool. The plate was incubated at RT for 10 min. Two uL of an NADPH regeneration solution (Promega supplied reagent) was dispensed and the reaction was allowed to continue for 60 min at RT. Then the reaction was stopped by reconstituted luciferin detection buffer. After another 20 min of incubation the plate was read on the ViewLux (Perkin Elmer) at 60 sec exposure and 2x2 binning. This protocol was carried out with Promega-Glo reagents and further information can be found at http://www.promega.com/tbs/tb325/tb325.pdf. Data were normalized to the to AC100 inhibition (57 uM ketoconazole).
# Keywords: P450, CYP2D6, Luciferase, MLSMR, MLSCN, NIH Roadmap, qHTS, NCGC
# Potency is read from the fitted curve at half-maximal effect.
# Chain of Cytochrome P450 3A4 (Homo sapiens) (P08684 whole entry, looked up): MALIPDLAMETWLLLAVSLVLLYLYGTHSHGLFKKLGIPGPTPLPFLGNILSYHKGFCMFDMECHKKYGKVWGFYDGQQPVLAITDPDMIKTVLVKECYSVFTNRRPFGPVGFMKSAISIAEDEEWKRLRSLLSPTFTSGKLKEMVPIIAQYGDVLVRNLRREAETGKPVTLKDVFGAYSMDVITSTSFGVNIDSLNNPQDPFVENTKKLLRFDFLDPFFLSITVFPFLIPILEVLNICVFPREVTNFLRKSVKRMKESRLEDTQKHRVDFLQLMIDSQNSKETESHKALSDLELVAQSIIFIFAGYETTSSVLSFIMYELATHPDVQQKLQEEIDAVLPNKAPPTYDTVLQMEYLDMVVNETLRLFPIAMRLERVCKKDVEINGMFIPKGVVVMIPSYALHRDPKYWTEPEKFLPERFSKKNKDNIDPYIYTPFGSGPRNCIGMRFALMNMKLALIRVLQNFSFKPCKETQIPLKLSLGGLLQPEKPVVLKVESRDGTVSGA
Structure (SMILES),"activity change, positive = activation",Potency
CN1CCN(c2ncnc3ccc(-c4ccccc4Cl)cc23)CC1,-83.8%,–
CN1CCN(c2ncncc2-c2ccc(C(=O)N(C)C)cc2)CC1,-71.2%,–
COc1cccc(-c2cc(NCc3cccs3)ncn2)c1,-117%,–
COc1ccc(C(=O)N2CCC3(CCCN(Cc4ccncc4)C3)CC2)cc1,-92.6%,–
Cc1nc(NCc2ccccc2)c2nc(-c3ccccc3)n(C3CCN(Cc4ccccc4)C3)c2n1 (stereo not given),-104%,–
COc1ncc2nc(-c3ccc(F)cc3)c(=O)n(C)c2n1,-73.5%,–
O=C(c1cccc(F)c1)N1CCC[C@@]2(CCN(Cc3nccs3)C2)C1,-84.2%,–
COc1ccc2[nH]cc(CCNc3cc(-c4ccccc4C(F)(F)F)ncn3)c2c1,-73.9%,–
c1csc(CNc2cc(-c3ccoc3)ncn2)c1,-51.4%,–
CCCn1c(-c2ccc(F)cc2)nc2c(N3CCN(C)CC3)nc(C)nc21,-42.2%,–
COCCNc1ncnc2ccc(-c3ccc(C(=O)N(C)C)cc3)cc12,-68.9%,–
CN(Cc1ccco1)c1ncncc1-c1ccccc1Cl,-79.6%,–
CCCn1c(-c2ccc(F)cc2)nc2c(NCCN(CC)CC)nc(C)nc21,-50.1%,–
COc1ccc(Oc2ncc3nc(C)c(=O)n(-c4ccccc4)c3n2)cc1,-66.2%,–
COCCn1c(=O)c(-c2ccccc2)nc2cnc(Oc3ccc(OC)cc3)nc21,-81.4%,–
COc1ccc(Oc2ncc3nc(-c4ccc(OC)cc4)c(=O)n(Cc4cccs4)c3n2)cc1,-21.8%,–
CC(=O)N1CCC[C@@]2(CCN(Cc3ccccc3)C2)C1,-32%,–
Cn1cc(-c2nc3cnc(N4CCNCC4)nc3n(C)c2=O)c2ccccc21,-73%,–
COCCN(CCOC)c1nc(C)nc2c1nc(-c1ccccc1)n2CCN(C)C,-55.6%,–
c1ccc2c(N3CCNCC3)nc(-c3ccc4c(c3)OCO4)nc2c1,-62.6%,–

Structure (SMILES),"activity change, positive = activation",Potency
CCCCNc1nc(C)nc2c1nc(-c1ccccc1)n2CCN1CCCCC1,-115%,–
CC(=O)N1CCC2(CCCN(C(c3ccccc3)c3ccccc3)C2)CC1,-51.3%,–
CCCn1c(-c2ccc(F)cc2)nc2c(NC3CC4CCC(C3)N4C)nc(C)nc21 (stereo not given),-45.4%,–
Cc1nc(NC2CCCCC2)c2nc(-c3ccccc3)n(C(C)CN(C)C)c2n1 (stereo not given),-81.2%,–
COCCn1c(=O)c(-c2ccc(OC)cc2)nc2cnc(N3CCNCC3)nc21,-77.2%,–
COC(=O)N1CCC2(CCCN(c3ccc(-c4ccccc4)cc3)C2)CC1,-42.1%,–
O=c1cnc2cnc(N3CCNCC3)nc2n1Cc1ccc(F)cc1,-67.4%,–
CS(=O)(=O)Nc1cccc(-c2cncnc2NCc2cccs2)c1,-95.6%,–
COc1cccc(-c2cncnc2N(C)Cc2ccco2)c1,-103%,–
CCCCNc1nc(C)nc2c1nc(-c1ccccc1)n2C(C)CCCN(CC)CC (stereo not given),-70.2%,–
COCC(=O)N1CCC2(CC1)CN(C(c1ccccc1)c1ccccc1)C2,–,25.1 µM (active)
Cc1cccc(CNc2cc(-c3ccccc3CN(C)C)ncn2)c1,-66.7%,–
COc1ccccc1CN1CC[C@@]2(CCCN(S(C)(=O)=O)C2)C1,-56.6%,–
COc1ccc(C(=O)N2CCC[C@@]3(CCN(C(=O)Nc4ccccc4)C3)C2)cc1,-82.2%,–
O=C(Nc1ccccc1)N1CCC2(CC1)CCN(S(=O)(=O)c1ccccc1)CC2,-50.5%,–
COCCNc1nc(C)nc2c1nc(-c1ccccc1)n2CCCN1CCCCC1C (stereo not given),-37.6%,–
CCCn1c(-c2ccc(F)cc2)nc2c(N(C)CCN(C)C)nc(C)nc21,-38.7%,–
Cc1nc(NC2CCCCC2)c2nc(-c3ccccc3)n(CCCN(C)C)c2n1,-34.7%,–
Cc1nc(Nc2ccccc2)c2nc(-c3ccccc3)n(CCN3CCOCC3)c2n1,-81.8%,–
Cc1nc(N2CCOCC2)c2nc(-c3ccccc3)n(CCCN3CCOCC3)c2n1,-73.7%,–
